# GALK inhibitor: inhibits human galactokinase | P51570 | recombinant GALK, Kinase-Glo ATP luminescence, 1 h | Potency, µM (titrated, usually from 57.5 µM), most hits filed as inhibitors | 44,000 tested, under 10 active
# Target sequence (P51570 whole entry, looked up): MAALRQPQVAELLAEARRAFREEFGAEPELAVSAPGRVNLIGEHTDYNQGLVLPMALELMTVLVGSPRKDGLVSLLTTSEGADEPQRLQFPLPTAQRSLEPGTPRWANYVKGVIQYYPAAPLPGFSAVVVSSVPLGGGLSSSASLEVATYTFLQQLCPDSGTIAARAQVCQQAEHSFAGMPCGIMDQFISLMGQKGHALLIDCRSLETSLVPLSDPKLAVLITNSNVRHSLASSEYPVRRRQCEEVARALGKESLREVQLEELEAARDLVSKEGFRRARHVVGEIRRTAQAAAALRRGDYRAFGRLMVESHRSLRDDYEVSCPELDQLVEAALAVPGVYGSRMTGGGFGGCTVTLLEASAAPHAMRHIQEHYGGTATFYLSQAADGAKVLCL
#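 Luminescent ATP-depletion readout (Kinase-Glo Plus) after 1 h room-temperature incubation of human GALK (5 nM) with galactose 100 µM and ATP 35 µM, pH 8.0 HEPES/Mg2+ buffer; compounds tested in qHTS format.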
# NTMT1 inh: blocks human N-terminal methyltransferase 1 activity; Q9BV86; Potency, µM (highest dose often 114 µM), usual class: inhibitors; AID 1645870; actives 2.5% (n = 59,000); NTMT1 MTase-Glo SAH luminescence, purified enzyme; further: nearly all actives have a fitted effect of over 65% in size
# Target sequence (Q9BV86 whole entry, looked up): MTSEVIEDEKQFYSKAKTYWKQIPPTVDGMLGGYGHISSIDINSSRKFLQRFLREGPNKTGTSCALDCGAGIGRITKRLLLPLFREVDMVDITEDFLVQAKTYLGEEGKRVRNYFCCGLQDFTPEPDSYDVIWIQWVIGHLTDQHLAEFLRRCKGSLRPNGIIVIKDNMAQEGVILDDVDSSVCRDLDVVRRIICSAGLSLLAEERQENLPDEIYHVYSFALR
# PTAP-TSG101 blk: inhibitors of HIV-1 PTAP binding to human TSG101, validation; Q99816; Fluorescence polarization, FITC-PTAP peptide/Tsg101, 20 min; Potency, µM (titrated, usually from 115 µM), usual class: inhibitors; 44,000 tested, under 10 active; AID 1347069
#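 Steps: Tsg101 binding domain (10 uM final) in HEPES pH 7.5/NaCl/Tween 20/EDTA/TCEP; add compound; add FITC-PTAP peptide (50 nM final); incubate 20 min r.t.; read polarization.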
# FH mod: Identification of activators of human fumarate hydratase by quantitative high-throughput screening | Fumarate hydratase, mitochondrial (Homo sapiens), P07954 | FH coupled MDH/diaphorase resazurin fluorescence, 15 min | Potency, µM (doses to about 79.9 µM), usual class: inhibitors | actives 0.22% (n = 54,000) | AID 1347055, 2019; further: the screen sought activators but most active calls are inhibition curves; nearly all actives have a fitted effect of over 45% in size
# B2AR arrestin ag: ADRB2 beta-arrestin recruitment | 44,000 tested, under 10 active | HTLA Tango cells, beta-arrestin recruitment, luciferase luminescence, 18 h | AID 1347077 | Potency, µM (highest dose often 46.1 µM), hits mostly activators | P07550
#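 Receptor–beta-arrestin recruitment read by tTA-responsive luciferase: compound titrations (up to 46 µM) incubated 18 h with Tango cells, then luminescent substrate 15 min at room temperature. Concentration-response fits classified by r2, efficacy and activity.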
# Sfp qHTS opt: Sfp PPTase inhibition, chemistry optimization | shares compounds with NTMT1 inh | purified Sfp PPTase enzyme activity, qHTS | Potency, µM (doses to about 114 µM), most hits filed as inhibitors | actives 78% (n = 230)
# Bsub HM489 growth: Sfp PPTase inhibitors: growth inhibition of B. subtilis HM489; AID 540353; actives 50% (n = 220); B. subtilis HM489 (acpS-) growth, BacTiter-Glo, 5 h; shares compounds with NTMT1 inh; Potency, µM (top dose mostly 114 µM), actives largely listed as inhibitors
# Sfp PPTase gel: inhibits B. subtilis Sfp PPTase in gel assay; shares compounds with NTMT1 inh; purified Sfp PPTase, gel-based product detection; Potency, µM (series often up to 250 µM), actives largely listed as inhibitors; actives 54% (n = 220)
# Sfp gel: Sfp phosphopantetheinyl transferase inhibition, gel detection. shares compounds with NTMT1 inh. purified Sfp PPTase, gel-based product detection. Potency, µM (doses to about 250 µM), most hits filed as inhibitors. actives 90% (n = 45). AID 602362
# Sfp SAR2: inhibitors of Bacillus subtilis Sfp PPTase, SAR round 2; Potency, µM (series often up to 57.1 µM), hits mostly inhibitors; purified Sfp enzyme, PPTase activity, qHTS; actives 87% (n = 230); shares compounds with NTMT1 inh
# hGST A1-1 inh: inhibits hGST A1-1 in Sfp inhibitor counter-screen; shares compounds with NTMT1 inh; hGST A1-1 enzyme activity counter-screen, qHTS; Potency, µM (doses to about 114 µM), actives largely listed as inhibitors; 55 tested, under 10 active
# HSD17B4 counter: inhibits human HSD17B4, off-target for HPGD inhibitors | shares compounds with NTMT1 inh | purified HSD17B4, estradiol/NAD+, NADH fluorescence | Potency, µM (doses to about 57.1 µM), actives largely listed as inhibitors | actives 10% (n = 230) | AID 743187
# ALDH1A1 counter: counter-screen for HPGD inhibitors: human ALDH1A1 inhibition | shares compounds with NTMT1 inh | recombinant ALDH1A1, NADH fluorescence, propionaldehyde/NAD+ | Potency, µM (series often up to 57.1 µM), usual class: inhibitors | actives 93% (n = 230) | AID 743195
# NNMT counter: blocks human NNMT methyltransferase | shares compounds with NTMT1 inh | NNMT MTase-Glo luminescence, SAH detection | Potency, µM (doses to about 57.1 µM), most hits filed as inhibitors | actives 10% (n = 120)
# A number is an active result; - = inactive; ? = inconclusive; . = no result shown; ! = not confirmed by another sample. Many of the other results were omitted from the sample, so hits are more common in it than they were. The call rests on the fitted dose curve; in most records, active means well fitted curve in the direction sought with a large enough effect; inconclusive means small, poorly fitted or top-dose-only effect, or another doubt; inactive means no such curve, though single readings can be large; an effect the other way counts as inactive or inconclusive.
SMILES,GALK inhibitor,NTMT1 inh,PTAP-TSG101 blk,FH mod,B2AR arrestin ag,Sfp qHTS opt,Bsub HM489 growth,Sfp PPTase gel,Sfp SAR2,HSD17B4 counter,ALDH1A1 counter,others
O=C(Nc1cccnn1)N1CCC(=Cc2cccc(Oc3ccc(C(F)(F)F)cn3)c2)CC1,.,-,.,-,.,.,.,.,.,.,.,
N=C(N)c1ccc2cc(OC(=O)c3ccc(N=C(N)N)cc3)ccc2c1,.,79µM!,.,-,.,.,.,.,.,.,.,
Cc1cc(C)nc(NC(=S)N2CCN(c3ccc(F)c(F)c3F)CC2)c1,.,?,.,.,.,2.1µM,21µM,7.9µM,1µM,-,9.6µM,Sfp gel=2.4µM;hGST A1-1 inh=-
COc1ccc(CNC(=O)c2cc(-c3cncc(Cl)c3)cnc2-c2ccccn2)nc1OC,.,-,.,.,.,.,.,.,.,.,.,
C[C@@H]1C(=O)OC2[C@H](O)[C@]34[C@H]5C[C@@H](C(C)(C)C)[C@]36[C@@H](OC(=O)[C@@H]6O)O[C@@]4(C(=O)O5)[C@]21O (stereo not given in full),.,-,.,.,.,.,.,.,.,.,.,
Cc1csc(CNc2ncnc3ccc(-c4ccco4)cc23)c1,.,-,.,.,.,.,.,.,.,.,.,
Cc1cc(C)nc(NC(=S)N2CCN(Cc3cccc(C(F)(F)F)c3)CC2)c1,.,.,.,.,.,6.6µM,?,?,11µM,-,12µM,
O=c1cc(OCc2ccc(F)cc2)ccn1-c1ccc(OCCN2CCCC2)cc1,.,-,.,-,.,.,.,.,.,.,.,
Cc1cc(C)nc(NC(=S)N2CCN(c3cccc(S(C)(=O)=O)c3)CC2)c1,.,?,.,.,.,4.7µM,-,16µM,2.9µM,-,15µM,
CC1NC(=O)C(Cc2c[nH]c3ccccc23)NC1=O (stereo not given),.,-,.,-,.,.,.,.,.,.,.,
O=C(Nc1ccccc1)N1CCN(Cc2ccc3ccccc3n2)CC1,.,-,.,-,.,.,.,.,.,.,.,
CC(C)(C)NC(=O)[C@H]1CC[C@H]2[C@@H]3CC[C@H]4NC(=O)CC[C@]4(C)[C@H]3CC[C@]12C,.,-,.,-,.,.,.,.,.,.,.,
COc1cc2c(NC3CCN(C(C)C)CC3)nc(N3CCCN(c4ccccc4)CC3)nc2cc1OCCCN1CCCC1,.,.,.,.,.,.,.,.,.,.,.,NNMT counter=-
Cc1cc(CS(=O)(=O)c2ccccc2)cc(OCc2ccc(CN3CCC[C@@H]3CO)cc2)c1,.,8.9µM!,.,-,.,.,.,.,.,.,.,NNMT counter=-
Cc1cc(C)n2ncc(C(=O)Nc3ccc(C(F)(F)F)cc3)c2n1,.,-,.,.,.,.,.,.,.,.,.,
Cc1ccc(NS(=O)(=O)c2ccc3c(c2)[C@H]2C=CC[C@H]2[C@@H](c2ccc(F)cc2)N3)cc1C,-,-,-,-,-,.,.,.,.,.,.,
COc1cccc(NC(=S)N2CCN(c3cccc(Cl)c3Cl)CC2)n1,.,?,.,.,.,?,?,?,5.8µM,-,1.2µM,
CN(C)CCN(Cc1ccc(-c2ccc(CNCCc3ccccc3)cc2)cc1)C(=O)CCC1CCCC1,.,-,.,-,.,.,.,.,.,.,.,
Cc1cc(C)nc(NC(=S)N2CCN(Cc3cccc4ccccc34)CC2)c1,.,?,.,.,.,4.7µM,?,10µM,8.1µM,-,22µM,
CC(CCC1C(C(=O)O)=CC(=O)CC1(C)C)O[C@@H]1O[C@H](CO)[C@@H](O)[C@H](O)[C@H]1O (stereo not given in full),.,?,.,-,.,.,.,.,.,.,.,
CC(C)n1c(=O)cc(N[C@@H](C)c2ccccc2)[nH]c1=O,.,-,.,.,.,.,.,.,.,.,.,
FC(F)(F)c1cccc(N2CCN(C(=S)Nc3nccc4ccccc34)CC2)c1,.,?,.,.,.,1.9µM,2.6µM,7.9µM,1.4µM,27µM,17µM,Sfp gel=1.3µM;hGST A1-1 inh=-
Cc1cc(C)nc(NC(=S)N2CC3CN(c4ccc(Cl)cc4C(F)(F)F)CC3C2)c1 (stereo not given),.,?,.,.,.,0.26µM,.,.,0.73µM,-,8.6µM,hGST A1-1 inh=?
CCS(=O)(=O)c1ccccc1C(=O)N1CCN(c2nc3ccccc3s2)CC1,-,-,-,-,-,.,.,.,.,.,.,
CC(C)(C)Cn1c(N)nc2ccc(-c3[nH]c(C(C)(C)C)nc3-c3ccc(F)cc3)nc21,.,13µM,.,-,.,.,.,.,.,.,.,NNMT counter=14µM
SMILES,GALK inhibitor,NTMT1 inh,PTAP-TSG101 blk,FH mod,B2AR arrestin ag,Sfp qHTS opt,Bsub HM489 growth,Sfp PPTase gel,Sfp SAR2,HSD17B4 counter,ALDH1A1 counter,others
Cc1cc2n(n1)CCC(=O)N2Cc1ccc(C(=O)Nc2cccc(C(F)(F)F)c2)cc1,-,-,-,-,-,.,.,.,.,.,.,
Cc1cc(C)nc(NC(=S)N2CCN(c3ccc(C(=O)O)cc3)CC2)c1,.,?,.,.,.,9.4µM,-,-,3.2µM,?,22µM,
CCOC(=O)C1CCN(C(=O)C(C)(C)NC(=O)Nc2ccc3sccc3c2)CC1,.,-,.,.,.,.,.,.,.,.,.,
Cc1c(C(=O)O)[nH]c2c1C(=O)CCC2,.,-,.,.,.,.,.,.,.,.,.,
Cc1cc(C)nc(NC(=S)N2CCN(c3nc4ccccc4s3)CC2)c1,.,?,.,.,.,0.37µM,?,10µM,0.91µM,-,8.6µM,
Cc1ccc(F)cc1S(=O)(=O)N[C@@H]1CCN(Cc2ccc(OC(C)C)cc2)C1,.,?,.,-,.,.,.,.,.,.,.,NNMT counter=-
Fc1cnc(-c2ccccc2C(F)F)nc1NCC1CCN(c2cnccn2)C1 (stereo not given),.,-,.,.,.,.,.,.,.,.,.,
